High-throughput results (PubChem)
HT1080NT lethal: kills 2HG-producing HT-1080-NT fibrosarcoma cells; HT-1080-NT fibrosarcoma viability, CellTiter-Glo ATP luminescence, 48 h; hit rate 1.6% among 360,000; Potency, µM (highest dose often 46.1 µM), without a hit: at the top dose activity, negative = less viability, hits mostly cytotoxic;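 also: NT is the 2HG producing partner of a matched IDH1 knockdown line; 0% = DMSO-treated cells and -100% = media-only wells without cells; nearly all actives have a fitted effect of over 55% in size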
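Compounds were tested in concentration-response format on HT-1080-NT cells for 48 hours at 37 degrees C. Cell viability came from CellTiter-Glo luminescence; curves were classified by r2, response magnitude and activity.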
KB-3-1 cytotox: KB-3-1 parental cell cytotoxicity. KB-3-1 viability, CellTiter-Glo ATP luminescence, 72 h. Potency, µM (titrated, usually from 46.1 µM), most hits filed as cytotoxic. hit rate 1.4% among 400,000; also: nearly all actives have a fitted effect of over 60% in size
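Screening of KB-3-1 cells (DMEM, 10% FBS, phenol-red free) ran from lowest to highest compound concentration; after 72 h at 37 °C viability was read luminescently and curves fitted.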
HT1080 IDH1KD tx: HT-1080 IDH1 knockdown cell toxicity (counter line); HT-1080 IDH1 knockdown viability, ATP luminescence, 48 h; Potency, µM (titrated, usually from 46.1 µM), for the others: at the highest dose activity, negative = toxicity, hits mostly cytotoxic; hit rate 2% among 360,000; AID 686971;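 also: 0% = DMSO wells and -100% = cell-free medium wells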
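After a 2 h attachment period, IDH1KD HT-1080 cells took pin-transferred compound for 48 h at 37 °C; ATP-based luminescence after 10 min room-temperature reagent incubation reported viability.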
KB-V1 cytotox: kills drug-selected multidrug resistant KB-V1 cells | KB-V1 MDR cells viability, CellTiter-Glo, 72 h | Potency, µM (top dose mostly 46.1 µM), actives largely listed as cytotoxic | hit rate 3.4% among 400,000; also: nearly all actives have a fitted effect of over 60% in size
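Potencies derive from concentration-effect curves fitted to normalized luminescence (CellTiter-Glo) of KB-V1 cells treated for 72 h at 37 degrees C in phenol-red-free DMEM containing 10% FBS.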
* hit, by the source's call; i = inactive; ? = inconclusive; · = no result shown; [ ] = dose if it differs, or a comment. Compounds with a hit are over-represented: about 5.7% of the library has one in this group of screens. Calls follow the shape of the dose curve; as a rule, active = well fitted curve in the direction sought with a large enough effect; inconclusive = small, poorly fitted or top-dose-only effect, or another doubt; inactive = no such curve, though single readings can be large; an effect the other way counts as inactive or inconclusive. Unless noted, % is scaled to controls: 0 for no effect and ±100 for the full control effect; potency is read from the fitted curve at half-maximal effect.

SMILES | HT1080NT lethal | KB-3-1 cytotox | HT1080 IDH1KD tx | KB-V1 cytotox
O=C(Nc1nc2ccc(S(=O)(=O)N3CCCC3)cc2s1)C1CCCCC1 | 21µM* | 2.6µM* | 15µM* | 3.7µM*
CN(CCc1ccccc1)C(=O)CC1C(=O)NCCN1Cc1ccccn1 (configuration not stated) | 10% | i | 8% | i
CCc1nnc(NC(=O)CSc2nc3c(c(=O)n2C)SC(C)C3)s1 (configuration not stated) | -8% | i | -1% | i
O=C(NCc1ccccc1)c1cc(=O)nc2sc(-c3ccccc3)nn12 | 10% | ? | 12% | 13µM*
COc1cccc(/C=C2\Sc3ccc(C(=O)NCc4cccnc4)cc3N(C)C2=O)c1 | -9% | i | -29% | i
Cc1nn(C)c(C)c1NS(=O)(=O)c1ccc(N2CCCC2=O)cc1 | -29% | ? | ? | ?
COc1ccc(-c2c(C#N)c(N)nc3sc(C(=O)c4ccccc4)c(N)c23)cc1 | 1% | i | 14% | 4.1µM*
CCCn1c(C2CCCN2c2nc(-c3ccc(C)cc3)cs2)nc2ccccc21 (configuration not stated) | ? | 18µM* | ? | ?
CCC(C)(C(=O)NC1CCCCC1)N(Cc1cccs1)C(=O)Cc1cccs1 (configuration not stated) | -1% | i | 0% | 13µM*
COc1ccc(CCN2C(=O)CC(C(N)=O)SC2=Nc2ccccc2)cc1OC (configuration not stated) | 0% | i | -3% | 21µM*
Cn1cnc2c(NCc3ccccc3)nc(Cl)nc21 | · | i | · | i
Fc1ccccc1NC(=S)NN(Cc1ccccc1)c1ccccc1 | 11µM* | i | ? | i
CC1(C(=O)NCc2ccccc2)Cc2c(-c3ccc4c(c3)OCO4)ccnc2O1 (configuration not stated) | ? | 4.6µM* | ? | 2.1µM*
CCOC(=O)c1c(NC(=O)c2ccccc2N(C)S(=O)(=O)c2ccccc2)sc2c1CCCC2 | ? | 2.9µM* | 9.2µM* | 5.8µM*
O=C(CSc1nc(Cc2ccccc2)nc2ccccc12)Nc1nc2c(s1)CCCC2 | -7% | i | ? | ?
COc1ccc(N(C)S(=O)(=O)c2ccc3c(c2)n(C)c(=O)c(=O)n3C)cc1 | · | i | · | i
CCOc1ccccc1OCCCC(=O)NNC(=O)c1nn(C)c(=O)c2ccccc12 | -8% | i | 9% | 23µM*
CC(C)CCN(Cc1ccco1)C(=O)c1cc2c(s1)-c1ccccc1OC2 | · | i | · | ?
COc1cccc(N2CCN(C(=O)c3ccc(CS(=O)c4ccc(C)cc4)o3)CC2)c1 (configuration not stated) | 0.21µM* | 0.37µM* | 0.29µM* | ?
COc1ccc(-c2nc3ccccc3s2)cc1NC(=O)c1ccc(F)cc1 | · | i | · | i
CCN1CCN(Cc2ccc(NC(=O)c3ccc(C)c(NC(=O)c4c[nH]c5cc(C(F)(F)F)ccc5c4=O)c3)cc2C(F)(F)F)CC1 | 3.3µM* | 2.3µM* | 3.3µM* | ?
Cc1cccc(CS(=O)(=O)c2ncc(Cl)c(C(=O)Nc3nnc(C(C)C)s3)n2)c1 | 10µM* | 16µM* | 7.3µM* | 16µM*
CC(C)(C)OC(=O)N1CC=C2C(C#N)=C(N)C(C#N)(C#N)[C@H](c3cccnc3)[C@H]2C1 | 6% | ? | 0% | ?
COc1ccc(NC(=O)N2CCCC(c3nc(-c4ccc(C(C)C)cc4)no3)C2)cc1 (configuration not stated) | 11µM* | ? | ? | 8.2µM*
S=C(NCc1ccc(Cl)cc1)NC1CCN(Cc2ccccc2)CC1 | 23µM* | ? | 21µM* | 16µM*
SMILES | HT1080NT lethal | KB-3-1 cytotox | HT1080 IDH1KD tx | KB-V1 cytotox
COc1cccc(NC(=O)[C@@H]2CCCN2C(=O)C2CCN(S(=O)(=O)c3ccc(C)cc3)CC2)c1 | ? | i | -1% | 18µM*
C=CCc1cccc2cc(C(=O)NCCc3c(C)[nH]c4c(C)cccc34)c(=O)oc12 | · | i | · | i
COc1ccc(N(C)S(=O)(=O)c2cccc(C(=O)Nc3ccc(N4CCOCC4)cc3)c2)cc1 | -8% | ? | -27% | 15µM*
Fc1ccc(CN2CCN(c3ncnc4scc(-c5ccc(F)cc5)c34)CC2)cc1 | ? | i | ? | i
Cc1ccc(Cl)cc1N1CCN(C(=O)c2ccc(NC(=O)c3nsc4ccccc34)cc2)CC1 | · | i | · | i
O=C(/C=C/c1ccccc1Cl)c1ccc(O)cc1 | -2% | i | ? | ?
Cc1ccc(NC(=O)c2cnn3c2NC(=C2CC2)C=C3C(F)F)cc1 | · | ? | · | i
O=C(Nc1nc2ccccc2s1)C1CCN(S(=O)(=O)c2cc([N+](=O)[O-])ccc2Cl)CC1 | ? | 2.3µM* | 16µM* | 13µM*
CC1=C(C(=O)OCc2ccc(C)cc2)C(c2ccccc2F)CC(=O)N1 (configuration not stated) | · | i | · | i
CC(C)Oc1ccc(CN2CCc3nc(Nc4ccc5c(c4)OCCO5)ncc3C2)cc1 | · | i | · | i
Cc1occc1C(=O)NNC(=O)COc1ccc(Br)cc1Br | -1% | i | -10% | 15µM*
CCc1ccc(C(=O)c2cn(CC(=O)Nc3ccc4c(c3)OCO4)c3ccc(CC)cc3c2=O)cc1 | · | i | · | i
CCOc1ccc(NC(=O)N2CC=C(c3c[nH]c4ccccc34)CC2)cc1 | · | 23µM* | · | ?
O=C(NNC(=O)C1CCN(S(=O)(=O)c2c(Cl)cccc2Cl)CC1)c1ccccc1O | -11% | ? | -19% | 18µM*
CC(Oc1ccc(Cl)cc1Cl)c1nc(-c2ccc(NC(=O)c3ccco3)cc2)no1 (configuration not stated) | -10% | i | -21% | 5.8µM*
Cn1c(NCC2CCCCC2)nc2cc(-c3ccsc3)sc2c1=O | 19% | 18µM* | 0% | i
CCN1CCN(Cc2c(O)ccc3oc(C)c(C(=O)Nc4cccc(C(F)(F)F)c4)c23)CC1 | · | i | · | i
O=S(=O)(Nc1cccc(-c2ccc(N3CCCCC3)nn2)c1)c1ccc(Cl)s1 | · | i | · | i
Cc1ccc(NC(=O)CSCn2nnc3c(=O)[nH]c(Cc4ccc(F)cc4)nc32)c(C)c1 | · | ? | · | i
CCCCN1C(=O)c2[nH]nc(-c3ccccc3O)c2C1c1ccc(OCc2ccccc2)cc1 (configuration not stated) | · | i | · | i
O=C(c1ccc2c3c(cccc13)CC2)C1CCCN(Cc2ccncc2)C1 (configuration not stated) | 13µM* | i | -6% | ?
Cc1ccc(/C=N/NC(=O)c2c(C)nc3ccc(Br)cn23)cc1 | 1.3µM* | 1.5µM* | 0.58µM* | 1.3µM*
Cc1nonc1OCC(C)(COc1nonc1C)NC(=O)c1ccccc1 | -1% | i | -3% | 18µM*
CC(C)(C)C1CCC(OCC(O)CN2CCN(c3ccccn3)CC2)CC1 (configuration not stated) | ? | ? | ? | 16µM*
CS(=O)(=O)c1ccc(C(=O)OCC(=O)N2CCCC2)cc1[N+](=O)[O-] | · | i | · | i
